Measurements published in the supplement of paper PMC6555819.

Key:
Test in all cases: PBM binding z-score (relative to random genomic background probes); higher = stronger binding; sequences stand for … in GC…GCGATTGACAGCGTAGAATGAAGG
[1] = system: FXR:RXRa (NR concentration 270 nM, RXRa partner concentration 90 nM)
Summary of the method: (§1)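 For binding z-scores, the reference was random background probes on custom Agilent 4×180K protein-binding microarrays. These arrays were incubated 1 h with ligand-free nuclear receptor dimers in PBS pH 7.4, 2% milk, 0.02% Triton X-100, 1 mM DTT, 0.2 mg/mL BSA and 0.4 mg/ml salmon testes DNA. Fluorescence was scanned after antibody detection of each partner (one per run) and regression-normalized.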

[2] = system: LXRa homodimer (NR concentration 270 nM)
Summary of the method: as §1

[3] = system: LXRb homodimer (NR concentration 270 nM)
Summary of the method: as §1

[4] = system: PPARg:RXRa (NR concentration 180 nM, RXRa partner concentration 90 nM)
Summary of the method: as §1

[5] = system: PPARg:RXRa 270nM:90nM, anti-RXR (NR concentration 270 nM, RXRa partner concentration 90 nM)
Summary of the method: as §1

[6] = system: PPARg:RXRa 30nM:10nM, anti-RXR (NR concentration 30 nM, RXRa partner concentration 10 nM)
Summary of the method: as §1

[7] = system: PPARg:RXRa 90nM:30nM, anti-RXR (NR concentration 90 nM, RXRa partner concentration 30 nM)
Summary of the method: as §1

[8] = system: PPARg:RXRa DBDmut IVT, anti-RXR (DBD mutation: RXRa K156A/R161A, NR concentration 270 nM, RXRa partner concentration 90 nM)
Summary of the method: as §1

[9] = system: LXRa:RXRa (NR concentration 270 nM, RXRa partner concentration 90 nM)
Summary of the method: as §1

[10] = system: PPARa:RXRa (NR concentration 270 nM, RXRa partner concentration 90 nM)
Summary of the method: as §1

## CAAACTAGGTCACAAAAGGTCAAAGTCGAATGAC
[1]
  PBM binding z-score: 7.02
[2]
  PBM binding z-score: 7.78
[3]
  PBM binding z-score: 3.46
[4]
  PBM binding z-score: 10.1
[5]
  PBM binding z-score: 8.38
[6]
  PBM binding z-score: 6.97
[7]
  PBM binding z-score: 8.43
[8]
  PBM binding z-score: 8.13

## AGAATGAGGTCAAGATCAGGGAAACAGAATACAT
[9]
  PBM binding z-score: 5.9
[2]
  PBM binding z-score: 0.974
[3]
  PBM binding z-score: 1.7
[10]
  PBM binding z-score: 6.42
[4]
  PBM binding z-score: 7.59
[5]
  PBM binding z-score: 6.96
[6]
  PBM binding z-score: 4.75
[7]
  PBM binding z-score: 6.74
[8]
  PBM binding z-score: 5.82

## AGAATGAGGTTACCAAAGGTCAGGGAAACGCTTG
[1]
  PBM binding z-score: 6.02
[2]
  PBM binding z-score: 8.17
[3]
  PBM binding z-score: 0.893
[4]
  PBM binding z-score: 5.51
[5]
  PBM binding z-score: 5.63
[6]
  PBM binding z-score: 3.27
[7]
  PBM binding z-score: 4.99
[8]
  PBM binding z-score: 4.16

## CGTCCAAGGTCAGCGGGTCAGTGAAAGCGACGTG
[1]
  PBM binding z-score: 5.98
[2]
  PBM binding z-score: 0.175
[3]
  PBM binding z-score: -0.324
[4]
  PBM binding z-score: 4.41
[5]
  PBM binding z-score: 4.84
[6]
  PBM binding z-score: 1.19
[7]
  PBM binding z-score: 2.81
[8]
  PBM binding z-score: 3.12

## AATAAAGGGTCATCGTAGGCCAGAGTACGCACAG
[9]
  PBM binding z-score: 6.44
[2]
  PBM binding z-score: 3.35
[3]
  PBM binding z-score: 2.31
[10]
  PBM binding z-score: 5.96
[4]
  PBM binding z-score: 7.14
[5]
  PBM binding z-score: 6.58
[6]
  PBM binding z-score: 3.39
[7]
  PBM binding z-score: 5.44
[8]
  PBM binding z-score: 3.16

## ATATGTAGGTTAGCTGAGGTCATTCAGACTAGGC
[1]
  PBM binding z-score: 5.29
[2]
  PBM binding z-score: 6.24
[3]
  PBM binding z-score: 1.12
[4]
  PBM binding z-score: 5.21
[5]
  PBM binding z-score: 4.91
[6]
  PBM binding z-score: 2.35
[7]
  PBM binding z-score: 4.11
[8]
  PBM binding z-score: 6.93

## TCTAGTCGGTCAAAGGTCACACACTCGAAATGCG
[1]
  PBM binding z-score: 6.97
[2]
  PBM binding z-score: 5.28
[3]
  PBM binding z-score: 2.21
[5]
  PBM binding z-score: 10.2
[6]
  PBM binding z-score: 11.1
[7]
  PBM binding z-score: 11.4
[8]
  PBM binding z-score: 5.17

## AGTCAAAGTTTATCTAGGTAACGTAAGATATGCT
[9]
  PBM binding z-score: 0.263
[2]
  PBM binding z-score: 0.141
[3]
  PBM binding z-score: -0.331
[10]
  PBM binding z-score: 2.17
[4]
  PBM binding z-score: 2.44
[5]
  PBM binding z-score: 2.51
[6]
  PBM binding z-score: 0.904
[7]
  PBM binding z-score: 1.95
[8]
  PBM binding z-score: 2.68

## ATATGTAGGTTAGGGTCAGTCAGAAAGTAGGGAA
[9]
  PBM binding z-score: 2.82
[2]
  PBM binding z-score: 0.758
[3]
  PBM binding z-score: 1.69
[10]
  PBM binding z-score: 4.61
[4]
  PBM binding z-score: 6.72
[5]
  PBM binding z-score: 5.54
[6]
  PBM binding z-score: 3.24
[7]
  PBM binding z-score: 4.97
[8]
  PBM binding z-score: 6.27

## CCGAGTAGGTTACGAGGGGTCATTCAGTGCGAAT
[1]
  PBM binding z-score: 4.94
[2]
  PBM binding z-score: 6.16
[10]
  PBM binding z-score: 5.09
[4]
  PBM binding z-score: 4.13
[5]
  PBM binding z-score: 4.4
[6]
  PBM binding z-score: 1.73
[7]
  PBM binding z-score: 3.54
[8]
  PBM binding z-score: 4.41

## AGTCAAACTTCAGGACGAGGTAACGTAAAGCACG
[9]
  PBM binding z-score: -0.137
[2]
  PBM binding z-score: -0.0988
[3]
  PBM binding z-score: -0.504
[10]
  PBM binding z-score: 0.0838
[4]
  PBM binding z-score: 0.919
[5]
  PBM binding z-score: -0.132
[6]
  PBM binding z-score: 0.281
[7]
  PBM binding z-score: -0.00758
[8]
  PBM binding z-score: -0.522

## CCTACTGGGCCATTCAGAGGTCAATGATCATATG
[1]
  PBM binding z-score: 2.47
[2]
  PBM binding z-score: 4.81
[3]
  PBM binding z-score: 0.521
[4]
  PBM binding z-score: 2.59
[5]
  PBM binding z-score: 3.02
[6]
  PBM binding z-score: 0.908
[7]
  PBM binding z-score: 2.2
[8]
  PBM binding z-score: 4.08

## CCGAGAAGGTTACGAGGGGGCATTCAGTGCGAAT
[1]
  PBM binding z-score: 4.03
[2]
  PBM binding z-score: 1.76
[10]
  PBM binding z-score: 4.3
[4]
  PBM binding z-score: 1.9
[5]
  PBM binding z-score: 2.99
[6]
  PBM binding z-score: 0.996
[7]
  PBM binding z-score: 1.72
[8]
  PBM binding z-score: 1.32

## ATTTGTAGGTTACATCCGGGTCATTCAGGCTATG
[9]
  PBM binding z-score: 5.11
[2]
  PBM binding z-score: 2.84
[3]
  PBM binding z-score: 1.83
[10]
  PBM binding z-score: 4.12
[4]
  PBM binding z-score: 4.22
[5]
  PBM binding z-score: 4.28
[6]
  PBM binding z-score: 2.12
[7]
  PBM binding z-score: 3.26
[8]
  PBM binding z-score: 6.92

## TACCCTAGGTCATGGGCCAGTATACCACGCGAAC
[1]
  PBM binding z-score: 5.02
[2]
  PBM binding z-score: 6.35
[3]
  PBM binding z-score: 2.13
[4]
  PBM binding z-score: 4.58
[5]
  PBM binding z-score: 4.25
[6]
  PBM binding z-score: 1.59
[7]
  PBM binding z-score: 3.13
[8]
  PBM binding z-score: 1.55

## AGAACGAGGTCACGCTGAGTTGATAGCAGAGTAG
[9]
  PBM binding z-score: 6.2
[2]
  PBM binding z-score: 0.912
[3]
  PBM binding z-score: 0.705
[10]
  PBM binding z-score: 6.34
[4]
  PBM binding z-score: 9.52
[5]
  PBM binding z-score: 8.1
[6]
  PBM binding z-score: 6.32
[7]
  PBM binding z-score: 7.52
[8]
  PBM binding z-score: 6.78

## CCGAGGAGGTTACGAGGGGGCATTCAGTGCGAAT
[1]
  PBM binding z-score: 4.41
[2]
  PBM binding z-score: 1.63
[4]
  PBM binding z-score: 2.38
[5]
  PBM binding z-score: 3.52
[6]
  PBM binding z-score: 0.838
[7]
  PBM binding z-score: 2.45
[8]
  PBM binding z-score: 1.54

## TAGCCGAGGTCATTCAGGGGCCAGTATAGAAAGC
[9]
  PBM binding z-score: 6.28
[2]
  PBM binding z-score: 2.47
[3]
  PBM binding z-score: 2.89
[10]
  PBM binding z-score: 6.23
[4]
  PBM binding z-score: 6.14
[5]
  PBM binding z-score: 5.81
[6]
  PBM binding z-score: 2.43
[7]
  PBM binding z-score: 4.55
[8]
  PBM binding z-score: 1.75

## CGTCAAAGTCCAAGGTAACGTAACAGAAAGCAGC
[9]
  PBM binding z-score: -0.0963
[2]
  PBM binding z-score: 0.0661
[3]
  PBM binding z-score: -0.271
[10]
  PBM binding z-score: 0.351
[4]
  PBM binding z-score: 0.688
[5]
  PBM binding z-score: 0.296
[6]
  PBM binding z-score: 0.129
[7]
  PBM binding z-score: 0.303
[8]
  PBM binding z-score: 0.295

## CAAACTAGGTCACCGAAAGGTCAAAGTCCGCATG
[1]
  PBM binding z-score: 7.31
[2]
  PBM binding z-score: 7.45
[3]
  PBM binding z-score: 2.39
[5]
  PBM binding z-score: 8.22
[6]
  PBM binding z-score: 6.51
[7]
  PBM binding z-score: 8.62
[8]
  PBM binding z-score: 8.72

## CGAACTAGGTCAAGGGACAGTGAAAGGCGACGTA
[9]
  PBM binding z-score: 2.17
[2]
  PBM binding z-score: -0.308
[3]
  PBM binding z-score: -0.604
[10]
  PBM binding z-score: 4.78
[4]
  PBM binding z-score: 8.6
[5]
  PBM binding z-score: 7.25
[6]
  PBM binding z-score: 5.85
[7]
  PBM binding z-score: 7.35
[8]
  PBM binding z-score: 7.79

## ACTTAAGGGTCAACGAGGTTATAGCACGCGTATA
[9]
  PBM binding z-score: 6.42
[2]
  PBM binding z-score: 1.86
[3]
  PBM binding z-score: 1.21
[10]
  PBM binding z-score: 6.46
[4]
  PBM binding z-score: 7.09
[5]
  PBM binding z-score: 6.95
[6]
  PBM binding z-score: 3.18
[7]
  PBM binding z-score: 5.51
[8]
  PBM binding z-score: 3.78

## CCTACTGGGTCAAAGGTCATTGATTCCAATGCTC
[1]
  PBM binding z-score: 7.5
[2]
  PBM binding z-score: 5.27
[3]
  PBM binding z-score: 1.18
[5]
  PBM binding z-score: 11.2
[6]
  PBM binding z-score: 12.3
[7]
  PBM binding z-score: 13
[8]
  PBM binding z-score: 7.6

## AAAACAGGGTCATCGTAGGCCAGAGTACGCACAG
[9]
  PBM binding z-score: 6.26
[2]
  PBM binding z-score: 0.569
[3]
  PBM binding z-score: 1.32
[10]
  PBM binding z-score: 6.26
[4]
  PBM binding z-score: 7.65
[5]
  PBM binding z-score: 6.86
[6]
  PBM binding z-score: 4.1
[7]
  PBM binding z-score: 5.89
[8]
  PBM binding z-score: 4.38

## CCTGCGAGGTCATGGTCAGCTAATCTACAGTATG
[9]
  PBM binding z-score: 5.55
[2]
  PBM binding z-score: 1.41
[3]
  PBM binding z-score: 0.772
[10]
  PBM binding z-score: 5.87
[4]
  PBM binding z-score: 5.93
[5]
  PBM binding z-score: 5.94
[6]
  PBM binding z-score: 2.34
[7]
  PBM binding z-score: 4.57
[8]
  PBM binding z-score: 3.79

## TAGCCTAGGTCATACAGGGGCCAGTATAGAAAGC
[9]
  PBM binding z-score: 3.34
[2]
  PBM binding z-score: 0.359
[3]
  PBM binding z-score: 0.751
[10]
  PBM binding z-score: 3.72
[4]
  PBM binding z-score: 2.36
[5]
  PBM binding z-score: 2.35
[6]
  PBM binding z-score: 0.845
[7]
  PBM binding z-score: 1.62
[8]
  PBM binding z-score: 1.94

## TCTAGTTGGTCACGGAGGTCCCACACGACGGGTA
[1]
  PBM binding z-score: -0.177
[2]
  PBM binding z-score: 0.0478
[3]
  PBM binding z-score: -0.115
[4]
  PBM binding z-score: 0.739
[5]
  PBM binding z-score: 1.93
[6]
  PBM binding z-score: 3.06
[7]
  PBM binding z-score: 2.25
[8]
  PBM binding z-score: 1.68
